# Screening results as filed in PubChem BioAssay.
# A selection: hits, their analogues and other compounds. The true share with any hit is near 0.39%.
# CCT modulator: High-Throughput Screening for Modulators of Cytosolic Chaperonin Activity. hit rate 0.3% among 360,000. AID 651819, 2012. activity change, % (test concentration not listed), hits read low. purified chaperonin ATPase assay, HTRF ADP detection, 30 min; in the data active = activity change below about -30%; note: % is set by controls: 0 for no effect and ±100 for the full control effect
#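 First, chaperonin was dispensed at 40 nM or 20 nM final depending on batch activity. Next, compounds were pinned at 76 uM and ATP added at 10 uM. After 30 min at 37 °C, ADP detection reagents ran 30 min at ambient temperature.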
# Anesthetic bind: qHTS Assay for Identification of Novel General Anesthetics. Potency, µM (highest dose often 77.5 µM), for inactives: at the highest dose activity change, negative = displacement, usual class: inhibitors. AID 485281, 2010. hit rate 0.074% among 350,000. apoferritin/1-aminoanthracene competitive binding, fluorescence. Ferritin light chain (Equus caballus), P02791; note: potency is the fitted concentration of half-maximal effect; % is set by controls: 0 for no effect and ±100 for the full control effect; nearly all actives have a fitted effect of over 20% in size
#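 Probe: 1-aminoanthracene (50% saturated, PBS). Protein: horse-spleen apoferritin, 10 uM. Incubation: 10 min, room temperature. Detection: 380 nm excitation, 535 nm emission. Analysis: normalized response, four-parameter Hill.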
# ERG-DNA inh: qHTS for Small Molecule Inhibitors of the ERG Ets/DNA interaction. fluorescence polarization, His-ERG Ets domain / labelled DNA. hit rate 0.028% among 370,000. Potency, µM (doses to about 76.9 µM), for inactives: at the highest dose FP activity, negative = inhibition, most hits filed as inhibitors. Transcriptional regulator ERG (Homo sapiens), P11308; active = well fitted inhibition curve with a large enough effect in the polarisation, with a control signal flat; inconclusive = small, poorly fitted or top-dose-only effect, or effect the other way, or a change in a side signal; inactive = no such curve, though single readings can be large or run the other way; the % refers to the polarisation;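 note: polarization taken with two DNA probes labelled with fluorescein and Texas red; potency is the fitted concentration of half-maximal effect; % of control where 0% means no effect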
# Target sequence (P11308 whole entry, looked up, the tested form may be a part): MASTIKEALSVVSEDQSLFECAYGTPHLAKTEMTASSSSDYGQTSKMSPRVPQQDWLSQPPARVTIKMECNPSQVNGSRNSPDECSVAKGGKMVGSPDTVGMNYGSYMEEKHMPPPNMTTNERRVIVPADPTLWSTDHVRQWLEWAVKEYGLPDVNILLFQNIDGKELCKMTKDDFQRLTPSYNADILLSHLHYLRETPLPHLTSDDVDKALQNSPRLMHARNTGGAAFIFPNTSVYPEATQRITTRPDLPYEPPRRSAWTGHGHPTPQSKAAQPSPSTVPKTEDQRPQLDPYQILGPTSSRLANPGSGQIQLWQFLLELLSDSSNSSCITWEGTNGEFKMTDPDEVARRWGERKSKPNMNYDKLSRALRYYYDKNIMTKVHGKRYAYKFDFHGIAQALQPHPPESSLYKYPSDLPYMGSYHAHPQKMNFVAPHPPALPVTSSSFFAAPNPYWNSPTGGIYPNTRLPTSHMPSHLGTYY
#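 His-tagged ERG Ets domain (1 uM in the protein solution; 300mM KCl, 50mM Tris-HCl, 1mM EDTA, 1mM DTT, pH 7.5) received compound, then a probe mix of 5 nM fluorescein-DNA and 100nM Texas-615-DNA. Fluorescence polarization was read for both dyes.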
# MmCpn inh: Inhibitors of TCP-1 ring complex (TRiC) of Methanococcus maripaludis (MmCpn): qHTS; Chaperonin Mm-Cpn (Methanococcus maripaludis); purified Mm-Cpn ATPase, ADP Transcreener TR-FRET; Potency, µM (top dose mostly 76.9 µM), for inactives: at the highest dose activity, negative = inhibition, most hits filed as inhibitors; hit rate 0.031% among 330,000; AID 504842, 2011; note: potency is the fitted concentration of half-maximal effect; % is set by controls: 0 for no effect and ±100 for the full control effect; nearly all actives have a fitted effect of over 80% in size
#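 ATPase read-out: TR-FRET ADP immunoassay (anti-ADP Eu cryptate vs ADP-d2), ex 320 nm, em 590/665 nm; signal drops as ADP forms. Enzyme 25 nM, ATP 10 uM, 30 min at 37°C after 10 min compound preincubation.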
# Active calls of the source: *; ? = inconclusive; / = no result shown. Unless noted, calls come from the whole dose curve; as a rule, active = well fitted curve in the direction sought with a large enough effect; inconclusive = small, poorly fitted or top-dose-only effect, or another doubt; inactive = no such curve, though single readings can be large; an effect the other way counts as inactive or inconclusive.
SMILES,CCT modulator,Anesthetic bind,ERG-DNA inh,MmCpn inh
Cc1ccc(C(=O)C2=C(O)C(=O)N(c3ncccn3)C2c2ccccc2F)o1 (configuration not stated),-66*,0%,-11%,-15%
Cc1ccc(/C=N/N2CCN(C3c4ccccc4-c4ccccc43)CC2)s1,-56*,-5%,-2%,0%
COc1ccc(-c2nnc(SCC(=O)NC(C)c3ccccc3)o2)cc1 (configuration not stated),-50*,-1%,10%,3%
Nc1[nH]ncc1N=Nc1ccc(Cl)cc1,1,32µM*,2%,1%
CCn1c(CSc2n[nH]c(N)n2)nc2cc(C(=O)O)ccc21,-4,0%,16µM*,-3%
COc1ccc(CCNC(=O)Cc2ccc(OCc3ccccc3)c(OC)c2[N+](=O)[O-])cc1OCc1ccccc1,-5,35µM*,-4%,-2%
CC1(C)CC(=O)C/C(=N\NC(=O)C2CC2c2ccccc2)C1 (configuration not stated),-2,-15%,5%,2%
CCCCC1CCC(C(=O)NC2CCS(=O)(=O)C2)CC1 (configuration not stated),-46*,1%,1%,1%
CC(C)C[C@H](NC(=O)[C@H](C)NC(=O)CNC(=O)[C@H](CCCCN)NC(=O)[C@H](CCCN=C(N)N)NC(=O)[C@H](C)NC(=O)[C@H](Cc1ccccc1)NC(=O)[C@@H](N)CCCN=C(N)N)C(=O)N[C@@H](CCCN=C(N)N)C(=O)N[C@@H](CCC(N)=O)C(=O)N[C@@H](CCCCN)C(=O)N[C@@H](CC(N)=O)C(=O)N[C@H](C(N)=O)C(C)C,/,1%,/,/
COc1cccc(C(=O)NCCC2=CCCCC2)c1,0,28µM*,8%,1%
CCCC(=O)NCCc1c(I)[nH]c2ccc(OC)cc12,/,-12%,/,/
OCC[C@H]1C[C@H](O)[C@@H](O)[C@]2(CCCO2)O1,-65*,/,9%,/
Cc1ccc(-n2c(C)csc2=N)cc1,-1,?,3%,1%
Cc1nn(C)cc1/C=N\NC(=O)Cc1ccc([N+](=O)[O-])cc1,-4,-15%,-1%,0%
COC(=O)C1=C(C)NC(=O)CC1c1cccc(Cl)c1Cl (configuration not stated),-30*,-12%,3%,0%
COc1ccc(OCCn2nnc3sc4c(c3c2=O)CCC(C(C)(C)C)C4)cc1 (configuration not stated),/,?,-6%,/
Cc1ccc(NC(=O)CN2C(=O)NC(C)(c3ccccc3)C2=O)c(C)c1 (configuration not stated),-60*,2%,0%,0%
Nc1ncnc2c1ncn2[C@@H]1O[C@H](C(=O)N2CCN(CC(=O)Nc3cccc4c3CNC4=O)CC2)[C@@H](O)[C@H]1O,/,1%,/,/
COc1ccc(CNC(=O)Cc2c(C)c3c(cc(C)c4c(C)coc43)oc2=O)cc1,/,-12%,3%,/
Cc1cccnc1NC(=O)c1cccc(S(=O)(=O)N2CCN(c3ccccc3)CC2)c1,-2,/,1%,1%
Cc1ccccc1N(CC(=O)NC1CCCC1)C(=O)CS(=O)CC(=O)Nc1ccc2c(c1)OCO2 (configuration not stated),0,-12%,-3%,0%
CC(C)CCn1c(=O)[nH]c2ccccc21,0,5%,8%,2%
COc1cc(C2OC(=O)c3c2ccc(OC)c3OC)ccc1O (configuration not stated),/,/,/,-6%
Cc1nn(C)c(C)c1S(=O)(=O)N(CC(=O)NCCc1ccccc1)c1ccc(C(C)C)cc1,/,-12%,-6%,/
CCOc1ccc2nc(N3CCCC(C(=O)Nc4ccc(OC)cc4)C3)sc2c1 (configuration not stated),/,-9%,-2%,/
